Sampled rows, rich in hits. Any-hit rate of the full collection: about 3.4%.
MITF TRPM1 HTS – MITF TRPM1 promoter activation in melanoma cells; SK-MEL-5 TRPM1-promoter luciferase, 24 h; % of positive control, neutral wells = 0; activation, % at 12.5 µM; 300,000 compounds, 0.75% hits; AID 588334;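 active means mean activation of at least 80% with every replicate also reaching 80%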
esBAF inh – SWI/SNF esBAF complex inhibition. mouse ES cells, Bmi1-luciferase knock-in reporter, 24 h; 100% = twice the neutral-well signal. reporter increase, % at 12.5 µM. 350,000 compounds, 2% hits. AID 602393; in the data active means activation above about 40%;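 further: a rise in the Bmi1 reporter signal indicates esBAF inhibition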
miR122 inh – inhibitors of miR-122 in Huh7 cells; 340,000 compounds, 0.3% hits; Huh7 miR-122 Renilla luciferase sensor, 48 h; neutral wells = 0, positive control = 100; activation (reporter increase), % at 12.5 µM; AID 602342;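 active means mean replicate activation score at least 90 and every replicate individually at or above 90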;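 further: higher luciferase means less miR-122 activity so hits act as miR-122 inhibitors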
Env fusion inh – inhibitors of HIV Env-mediated cell fusion. AID 651610. inhibition, % at 12.3 µM. HeLa-JRFL Env/CEM21 cell fusion, luciferase. 360,000 compounds, 1.1% hits;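 active means mean replicate inhibition score of at least 50 and every replicate individually at or above 50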
Wnt bcat act – activators of Wnt/beta-catenin signaling; AID 743398; Wnt/beta-catenin reporter cell assay, activator, plate reader; 300,000 compounds, 1.2% hits; activation, % at 9.35 µM; in the data active means activation above about 30%, passing the limit was not always enough
Hits are given with their value; n = inactive; x = no result shown.

SMILES	MITF TRPM1 HTS	esBAF inh	miR122 inh	Env fusion inh	Wnt bcat act
O=C(Nc1ccc2c(c1)OCO2)c1cn(Cc2ccc(F)cc2)nn1	n	n	n	n	x
O=C(C1CCN(c2nc3ccc(Br)cc3s2)CC1)N1CCC2(CC1)OCCO2	n	64	n	x	x
Cc1cc(C(=O)Nc2ccc3c(c2)OCCO3)nn1C(C)(C)C	x	n	n	n	56
N#Cc1cc2c(nc1SCC(=O)Nc1cc(Cl)ccc1Cl)C1CCN2CC1	n	58	n	n	n
CCCCn1nnnc1C(CCc1ccccc1)N1CCC(n2c(=O)[nH]c3ccccc32)CC1 (stereo unspecified)	x	n	n	n	n
N#Cc1cc2c(nc1SCC(=O)Nc1ccc(Cl)cc1)C1CCN2CC1	n	46	n	x	n
COc1ccc(C#Cc2ccc([C@@H]3[C@@H](CO)N4CCCCN(C(=O)Cc5ccncc5)C[C@@H]34)cc2)cc1	x	x	n	x	x
Clc1ccc(C[n+]2c(-c3ccccc3)cc(-c3ccccc3)cc2-c2ccccc2)cc1	n	n	n	107	n
Nc1ccc(N=Nc2ccccc2)cc1	n	x	x	n	n
O=C(Nc1cccc(OC(=O)N2CCOCC2)c1)N1CCOCC1	n	x	n	72	x
Cc1cc(N=Nc2ccccc2C)ccc1N	n	n	n	n	55
CC(=NCc1ccc2c(c1)OCO2)c1c(O)n(C)c(=O)n(C)c1=O	x	n	n	n	n
O=C(NC[C@H]1CC[C@H]2[C@H](CN2Cc2cccnc2)O1)C1CC1	x	x	x	n	x
CC(=NCCc1ccccc1)c1c(O)n(C)c(=O)n(C)c1=O	n	x	x	n	n
CC=Cc1ccc2n(c1=O)C[C@@H]1[C@@H](CO)[C@H](C(=O)OC)[C@H]2N1C(=O)CC (mixture of isomers)	x	n	x	x	x
Nc1ncnc2c1ccn2[C@@H]1O[C@H](CO)[C@@H](O)[C@H]1O	x	n	n	x	n
COc1ccc(-c2nc3ccccc3c(=O)o2)cc1	n	50	x	n	n
CC(=O)OC1C(=O)OCC23CCC4(C)OC4C2OC2CC(OC(=O)C=CC=CC(=O)OCCC1C)C3(C)C21CO1 (stereo unspecified)	n	x	x	77	n
Cc1ccccc1-c1ccc([C@@H]2[C@H](CO)N3CCCCN(C(=O)Cc4ccccn4)C[C@@H]23)cc1	x	x	n	x	x
Cc1noc(C)c1CSCC(=O)Nc1ccc(C#N)c(Cl)c1	n	n	x	n	n
CCOc1c(Cl)cc(CNCCc2c[nH]c3ccccc23)cc1OC	n	n	n	64	n
CCC(=NCCOc1ccc(Cl)cc1)c1c(O)n(C)c(=O)n(C)c1=O	n	x	n	50	n
C=CCN1C(=O)NC(=O)/C(=C\c2ccc(-c3ccccc3[N+](=O)[O-])o2)C1=O	n	x	x	n	48
C[C@]12CCC(=O)C=C1C=CC1C2CC[C@@]2(C)C1CC[C@@H]2O (stereo partly specified)	n	x	n	n	n
CC12CCC(=O)C=C1C=CC1C2CCC2(C)C(O)CCC12 (stereo unspecified)	n	n	n	81	n
SMILES	MITF TRPM1 HTS	esBAF inh	miR122 inh	Env fusion inh	Wnt bcat act
O=C(CN1CC=C(c2ccccc2)CC1)Nc1cc(Cl)ccc1Cl	n	x	x	n	n
NC(=S)c1cn(C2OC(CO)C(O)C2O)c2ncnc(N)c12 (stereo unspecified)	n	n	x	90	n
O=C(NN=Cc1ccc(N(CCCl)CCCl)cc1Cl)c1cccnc1	n	x	x	56	n
CN1C(=O)C(=Cc2c(OCc3cnc(Cl)s3)ccc3ccccc23)C(=O)N(C)C1=O	n	50	n	n	n
COOCC1(C(=O)OC)C[C@H](c2ccc(OC)cc2)N(Cc2ccccc2OC)[C@@H]1c1ccccc1C (stereo partly specified)	x	x	x	89	n
CC(=O)OC1CC(OC2C(O)CC(OC3C(O)CC(OC4CCC5(C)C(CCC6C5CCC5(C)C(C7=CC(=O)OC7)CCC65O)C4)OC3C)OC2C)OC(C)C1OC1OC(CO)C(O)C(O)C1O (stereo unspecified)	n	x	n	69	n
COC(=O)[C@H]1[C@H](CO)[C@H]2Cn3c(ccc(C4=CCCC4)c3=O)[C@@H]1N2CC1CCCCC1	x	n	n	x	x
Cc1cc(C(=O)Nc2ccccc2)nn1C(C)(C)C	x	x	n	n	37
CCC(=NCCc1c[nH]c2ccccc12)c1c(O)n(C)c(=O)n(C)c1=O	n	n	n	81	n
Fc1ccccc1CNCCc1c[nH]c2ccccc12	n	n	x	n	n
NCC(=O)c1ccccc1	n	67	n	n	n
Fc1ccc(CNCCc2c[nH]c3ccccc23)cc1	n	n	n	n	n
CC1=C(N2CC2)C(=O)C(CO)=C(N2CC2)C1=O	x	x	n	80	n
CCOc1cc(CNCCc2c[nH]c3ccccc23)cc(Cl)c1OCC	n	x	x	68	n
Cc1nc2c(c(C)nn2-c2ccccc2)c(C)c1CCC(=O)N1CCC2(CC1)OCCO2	n	55	x	x	x
COc1ccc(-n2c(-c3ccc(C)cc3)nc3ccccc3c2=O)cc1	x	x	x	n	n
CCC(c1nnnn1Cc1ccccc1)N1CCC(n2c(=O)[nH]c3ccccc32)CC1 (stereo unspecified)	x	n	n	55	n
CCC(C)C1NC(=O)C(NC(=O)C(CC(C)C)N(C)C(=O)C2CCCN2C(=O)C(C)O)C(C)OC(=O)C(Cc2ccc(OC)cc2)N(C)C(=O)C2CCCN2C(=O)C(CC(C)C)NC(=O)[C@H](C)C(=O)[C@H](C(C)C)OC(=O)CC1O (stereo partly specified)	x	x	n	83	n
O=C(Cc1cccnc1)N1CCCCN2[C@H](C1)[C@@H](c1ccc(/C=C/c3ccccc3)cc1)[C@@H]2CO	x	x	n	x	x
COc1ccc(-c2ccc([C@H]3[C@@H](CO)N4CCCCN(C(=O)Cc5ccncc5)C[C@H]34)cc2)cc1	x	n	n	x	x
Cc1cccc(S(=O)(=O)N2[C@@H]3c4ccc(-c5ccncc5)c(=O)n4C[C@H]2[C@H](CO)[C@H]3C(=O)O)c1	x	n	n	x	x
CCC(=NCc1ccc2c(c1)OCO2)c1c(O)n(C)c(=O)n(C)c1=O	x	n	n	77	n
COC(=O)[C@H]1[C@H](CO)[C@H]2Cn3c(ccc(-c4ccc(F)cc4)c3=O)[C@@H]1N2Cc1cccnc1	x	n	x	n	x
CCCNC(=O)[C@H]1[C@H](CO)[C@H]2Cn3c(cccc3=O)[C@@H]1N2CCC	x	n	n	x	x
COC(=O)[C@H]1[C@H](CO)[C@H]2Cn3c(ccc(/C=C/c4ccccc4)c3=O)[C@@H]1N2Cc1ccccc1F	x	n	x	n	x
SMILES	MITF TRPM1 HTS	esBAF inh	miR122 inh	Env fusion inh	Wnt bcat act
COC(=O)C[C@@H]1CC[C@H]2NC[C@@H](O)COC[C@@H]2O1	x	n	n	n	x
CN(Cc1cccc(-c2cccnc2)c1)C(=O)Oc1ccc([N+](=O)[O-])cc1	x	x	x	134	n
O=C(CNC(=O)OCc1ccccc1)Nc1ccc(Br)cc1C(=O)c1ccccc1	n	x	n	59	x
CCCNC(=O)[C@H]1[C@H](CO)[C@H]2Cn3c(cccc3=O)[C@H]2N1C	x	n	x	n	x
Cc1nc2c(-c3ccccc3)c(C)nn2c(C)c1CCC(=O)N1CCC2(CC1)OCCO2	x	n	n	n	n
Cn1c(O)c(Cc2ccc(OCc3ccccc3)cc2)c(=O)n(C)c1=O	n	n	n	n	33

Bioassay records from PubChem.
